TDP1 cell noCPT = qHTS for Inhibitors of human tyrosyl-DNA phosphodiesterase 1 (TDP1): qHTS in cells in absence of CPT; DT40 Tdp1-/- hTDP1 cells, no CPT, ATP luminescence, 48 h; Potency, µM (highest dose often 46.2 µM), for inactives: at the top dose activity change, negative = growth inhibition, usual class: inhibitors; actives 15% (n = 420,000); note: potency is the fitted concentration of half-maximal effect; nearly all actives have a fitted effect of over 55% in size
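Chicken DT40 Tdp1-/- cells stably complemented with human TDP1 were seeded at 400 cells/well with DMSO in place of 20 nM camptothecin. After compound pinning, cells grew at least 48 hr at 37 °C; viability read by CellTiter-Glo luminescence.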
IL1B secr inh = blocks inflammasome-driven IL-1 beta release; THP-1 LPS/ATP IL-1B secretion, AlphaLISA, 16 h; hits give low values; activity change, % at 57.5 µM; actives 4.7% (n = 360,000); AID 743279; in the data active = activity change below about -50%; inconclusive = mostly about -30% to -49%
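THP-1 cells pretreated 1 hr with compounds (up to 57.5 uM final), then stimulated with LPS (250 ng/mL final) plus ATP (1.25 mM final); secreted IL-1B measured by AlphaLISA after 16 hr, decreased signal indicating inhibition.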
TDP1 cell CPT = growth inhibition of DT40 Tdp1-/-;hTDP1 cells with camptothecin (screen for TDP1 inhibitors); chicken DT40 Tdp1-/-;hTDP1 cells + 20 nM CPT, ATP luminescence, 48 h; Potency, µM (titrated, usually from 46.2 µM), for inactives: at the highest dose activity change, negative = growth inhibition, actives largely listed as inhibitors; actives 12% (n = 420,000); AID 686979; note: potency is the fitted concentration of half-maximal effect; nearly all actives have a fitted effect of over 55% in size
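Cell growth measured by CellTiter-Glo luminescence after a minimum 48 h, 37 C compound exposure with 20 nM CPT in Tdp1-knockout DT40 cells stably expressing hTDP1, seeded 400/well; qHTS titration format.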
HT1080 IDH1KD tx = kills HT-1080 cells with IDH1 knockdown. HT-1080 IDH1 knockdown viability, ATP luminescence, 48 h. Potency, µM (highest dose often 46.1 µM), for the others: at the highest dose activity, negative = toxicity, actives largely listed as cytotoxic. actives 2% (n = 360,000);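 note: potency is the fitted concentration of half-maximal effect; 0% = DMSO wells and -100% = cell-free medium wells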
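IDH1KD HT-1080 cells, 750/well, RPMI + 5% FBS; compound pinned after 2 h settling; 48 h, 37 °C; CellTiter-Glo luminescence; % activity normalised to DMSO and no-cell wells; curves fitted, classed by r2 and efficacy.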
HT1080-NT tox = kills 2HG-producing HT-1080-NT fibrosarcoma cells; actives 1.6% (n = 360,000); Potency, µM (doses to about 46.1 µM), without a hit: top-dose activity, negative = less viability, actives largely listed as cytotoxic; AID 686970; HT-1080-NT fibrosarcoma viability, CellTiter-Glo ATP luminescence, 48 h;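 note: NT is the 2HG producing partner of a matched IDH1 knockdown line; potency is the fitted concentration of half-maximal effect; 0% = DMSO-treated cells and -100% = media-only wells without cells; nearly all actives have a fitted effect of over 55% in size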
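Luminescent CellTiter-Glo readout after 48 hours of compound exposure at 37 degrees C defined viability of HT-1080-NT cells. Activity was normalized to DMSO wells and cell-free media wells; concentration-response curves were fitted and assigned curve classes.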
An asterisk follows results filed as active; [ ] = remark or other dose. Most compounds without a hit are left out; they make up all but 19% or so of the library. Unless noted, calls come from the whole dose curve; as a rule, active = well fitted curve in the direction sought with a large enough effect; inconclusive = small, poorly fitted or top-dose-only effect, or another doubt; inactive = no such curve, though single readings can be large; an effect the other way counts as inactive or inconclusive. Unless noted, % is set by controls: 0 for no effect and ±100 for the full control effect.

How did CC(C)N1C(=O)CC(Nc2cccc3cccc(N)c23)C1=O (configuration not stated) do in these assays?
TDP1 cell noCPT: 20.6µM*; IL1B secr inh: -0.9; TDP1 cell CPT: 23.1µM*; HT1080 IDH1KD tx: 3.2%; HT1080-NT tox: 0.8%

How did CCOc1ccc(NC(=O)CN(C)C(=O)C(C)N2C(=O)c3ccccc3C2=O)cc1OCC (configuration not stated) do in these assays?
TDP1 cell noCPT: 19.8%; IL1B secr inh: 0.0; TDP1 cell CPT: -12.9%; HT1080 IDH1KD tx: 0.1%; HT1080-NT tox: 8.4%

Results for CC(=O)c1ccc(OCC(=O)c2cc(C)n(-c3ccc4c(c3)OCO4)c2C)cc1 ?
TDP1 cell noCPT: 10.3µM*; IL1B secr inh: -2.6; TDP1 cell CPT: 23.1µM*; HT1080 IDH1KD tx: inconclusive; HT1080-NT tox: 1.7%

How did CC(CC(=O)N1CCN(C(=O)c2ccccc2)CC1)c1ccccc1 (configuration not stated) do in these assays?
TDP1 cell noCPT: -2.3%; IL1B secr inh: 8.1; TDP1 cell CPT: 6.5%; HT1080 IDH1KD tx: 15.0%; HT1080-NT tox: 16.9%

How did FC(F)(F)c1cccc(Cc2noc(CN3CCCC(OCc4ccccn4)C3)n2)c1 (configuration not stated) do in these assays?
TDP1 cell noCPT: 23.1µM*; IL1B secr inh: -10.9; TDP1 cell CPT: 18.4µM*; HT1080 IDH1KD tx: 0.5%; HT1080-NT tox: -16.2%

How did CN1CCN(c2ccc(S(=O)(=O)N3CCCCC3)cc2NC(=O)CSC(C)(C)C)CC1 do in these assays?
TDP1 cell noCPT: -12.1%; IL1B secr inh: -15.1; TDP1 cell CPT: -1.2%; HT1080 IDH1KD tx: 0.3%; HT1080-NT tox: 1.1%

What do the screens show for `CNS(=O)(=O)c1cccc(C(=O)OCC(=O)N(Cc2ccccc2)C(C)(C)C)c1`?
TDP1 cell noCPT: -29.1%; IL1B secr inh: 1.8; TDP1 cell CPT: -17.1%; HT1080 IDH1KD tx: 1.5%; HT1080-NT tox: 18.4%

How did CN(/C=C/c1c([N+](=O)[O-])c(=O)n(C)c(=O)n1C)c1ccccc1 do in these assays?
TDP1 cell noCPT: -0.4%; IL1B secr inh: -2.6; TDP1 cell CPT: 1.6%; HT1080 IDH1KD tx: 11.1%; HT1080-NT tox: 1.7%

How did Cc1ccc(S(=O)(=O)N(C)C)cc1NC(=O)C(C)NC(C)c1cccs1 (configuration not stated) do in these assays?
TDP1 cell noCPT: -24.1%; IL1B secr inh: 50.9; TDP1 cell CPT: inconclusive; HT1080 IDH1KD tx: -4.3%; HT1080-NT tox: -0.8%

Results for Cc1cc(C)c2c(CN3CCN(Cc4ccc5c(c4)OCO5)CC3)cc(=O)oc2c1 ?
TDP1 cell noCPT: 16.4µM*; IL1B secr inh: -3.2; TDP1 cell CPT: inconclusive; HT1080 IDH1KD tx: -2.1%; HT1080-NT tox: -3.7%

How did O=C(Nc1ccc(F)cc1)c1nc[nH]c1C(=O)Nc1ccccc1[N+](=O)[O-] do in these assays?
TDP1 cell noCPT: 1.3µM*; IL1B secr inh: 10.4; TDP1 cell CPT: inconclusive; HT1080 IDH1KD tx: 10.4%; HT1080-NT tox: 7.9%

What do the screens show for `Clc1ccccc1C1Nc2cccc3cccc(c23)N1`?
TDP1 cell noCPT: inconclusive; IL1B secr inh: 2.4; TDP1 cell CPT: inconclusive; HT1080 IDH1KD tx: -1.8%; HT1080-NT tox: -2.8%

What do the screens show for `COc1ccc(CC2(CO)CCN(C(C)Cc3ccc(Cl)cc3)CC2)cc1` (configuration not stated)?
TDP1 cell noCPT: inconclusive; IL1B secr inh: -67.0*; TDP1 cell CPT: inconclusive; HT1080 IDH1KD tx: inconclusive; HT1080-NT tox: inconclusive

How did COc1ccc(-n2c(=O)/c(=C\c3cccs3)s/c2=C(/C#N)C(=O)N2CCN(C)CC2)cc1 do in these assays?
TDP1 cell noCPT: 23.1µM*; IL1B secr inh: 24.7; TDP1 cell CPT: -25.6%; HT1080 IDH1KD tx: inconclusive; HT1080-NT tox: inconclusive

What do the screens show for `COCCNCc1ccc(C(C)C)cc1`?
TDP1 cell noCPT: -17.9%; IL1B secr inh: 10.0; TDP1 cell CPT: -21.7%; HT1080 IDH1KD tx: -0.5%; HT1080-NT tox: -1.2%

What do the screens show for `Cc1cc2ccccc2n1-c1ccc(C(=O)N2CCC(C(=O)NCc3ccc(F)cc3)CC2)s1`?
TDP1 cell noCPT: 16.4µM*; TDP1 cell CPT: 20.6µM*

How did Cc1cc(C(=O)Cn2nc(C(=O)O)c3ccccc3c2=O)c(C)n1CCc1ccc(F)cc1 do in these assays?
TDP1 cell noCPT: inconclusive; IL1B secr inh: -4.8; TDP1 cell CPT: 16.4µM*; HT1080 IDH1KD tx: inconclusive; HT1080-NT tox: -10.6%

Results for CC(C)(C)OC(=O)NCCCC[C@@H](C(=O)NCCCCCCCCCCC(=O)N1CCN(C(=O)OC(C)(C)C)CC1)n1cc(CCCC(=O)O)nn1 ?
TDP1 cell noCPT: inconclusive; IL1B secr inh: 6.7; TDP1 cell CPT: inconclusive; HT1080 IDH1KD tx: 15.1%; HT1080-NT tox: 0.2%

Results for O=C(/C=C/c1ccccc1)CC(O)(c1ccccc1)C(F)(F)F (configuration not stated) ?
TDP1 cell noCPT: 11.2µM*; IL1B secr inh: -99.4*; TDP1 cell CPT: 16.4µM*; HT1080 IDH1KD tx: 10µM*; HT1080-NT tox: 12.6µM*

What do the screens show for `O=C(OCc1cccc(C(F)(F)F)c1)c1cc([N+](=O)[O-])ccc1N1CCOCC1`?
TDP1 cell noCPT: inconclusive; IL1B secr inh: -59.9*; TDP1 cell CPT: inconclusive; HT1080 IDH1KD tx: -21.9%; HT1080-NT tox: -14.9%

Results for O=C(NCc1ccccc1)c1ccc(CS(=O)(=O)Cc2ccccc2F)o1 ?
TDP1 cell noCPT: inconclusive; IL1B secr inh: 25.3; TDP1 cell CPT: -38.2%; HT1080 IDH1KD tx: 12.4%; HT1080-NT tox: 16.0%

What do the screens show for `Cc1cccc(-c2cc3c(nn2)-c2ccccc2C3=O)c1`?
TDP1 cell noCPT: inconclusive; IL1B secr inh: -19.7; TDP1 cell CPT: inconclusive; HT1080 IDH1KD tx: 0.3%; HT1080-NT tox: 2.8%

What do the screens show for `Cc1cc(C)c(NC(=O)CSc2nc(COc3ccccc3)nc3ccccc23)c(C)c1`?
TDP1 cell noCPT: 18.4µM*; IL1B secr inh: -63.5*; TDP1 cell CPT: 23.1µM*; HT1080 IDH1KD tx: inconclusive; HT1080-NT tox: 8.3%

What do the screens show for `COc1ccc(NC(=O)C2CCN(c3nc4ccccc4nc3C(F)(F)F)CC2)cc1`?
TDP1 cell noCPT: -19.3%; TDP1 cell CPT: -22.3%

What do the screens show for `O=C(Nc1ccn(CCCNCC2CCCO2)c(=O)n1)OCc1ccccc1` (configuration not stated)?
TDP1 cell noCPT: -9.1%; IL1B secr inh: -11.3; TDP1 cell CPT: -15.9%; HT1080 IDH1KD tx: 6.8%; HT1080-NT tox: 12.9%

What do the screens show for `COc1cc(NC(=O)CN(c2ccc(C)cc2)S(=O)(=O)c2c(C)noc2C)cc(OC)c1`?
TDP1 cell noCPT: 7.31µM*; IL1B secr inh: inconclusive; TDP1 cell CPT: 18.4µM*; HT1080 IDH1KD tx: -23.2%; HT1080-NT tox: -13.6%

What do the screens show for `CCN(CC)CCNc1ccc(CO)c2oc3cc(Cl)ccc3c(=O)c12`?
TDP1 cell noCPT: 10.3µM*; IL1B secr inh: -28.9; TDP1 cell CPT: 23.1µM*; HT1080 IDH1KD tx: -17.7%; HT1080-NT tox: inconclusive

Bioassay records as filed in PubChem BioAssay.
